Measurements reported in PubChem BioAssay AID1159580 (chemical genetic matrix, 2015).
Out of some 5,500 compounds screened, about 2,000 (36%) were called active. Another 18% or so got no clear call; they are omitted. No stated cut-off is given here; in the data, active means normalized growth mostly below about 0.91 (no sharp cut-off); inconclusive means no clear call, values can overlap the other calls; inactive means mostly above about 0.92. The list shows a part of the results.

Assay: chemical genetic growth profiling, strain panel (AID 1159580);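 further: tested at 20 µM; growth read once vehicle control cultures reached saturation at 30 °C; 1 = growth at the plate median or of vehicle wells; lower values mean less growth of the strain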
Settings: S. cerevisiae deletion strains, growth OD

Measured: normalized growth

CC(C)(C)[C@]1(O)CCN2C[C@H]3c4ccccc4CCc4cccc(c43)[C@@H]2C1
inactive: locus YAL040C, strain CLN3, active compounds read low 0.999 | locus YDR363W, strain ESC2, active compounds read low 0.994 | locus YER002W, strain NOP16, active compounds read low 0.993 | locus YMR263W, strain SAP30, active compounds read low 1 | locus YNL128W, strain TEP1, active compounds read low 1.01 | locus YNL175C, strain NOP13, active compounds read low 1.03 | locus YNL197C, strain WHI3, active compounds read low 1.02 | locus YNL224C, strain SQS1, active compounds read low 1.02 | locus YNL322C, strain KRE1, active compounds read low 1.01 | locus YOR083W, strain WHI5 (second series), active compounds read low 1.05

OC[C@@H](O)[C@H](O)[C@@H](O)[C@H](O)CO
inactive: locus YHR030C, strain SLT2, active compounds read low 0.974 | locus YHR079C, strain IRE1, active compounds read low 0.995 | locus YJL095W, strain BCK1, active compounds read low 1 | locus YJR066W, strain TOR1, active compounds read low 0.936 | locus YLR113W, strain HOG1, active compounds read low 0.959 | locus YNL183C, strain NPR1, active compounds read low 0.941 | locus YOR231W, strain MKK1, active compounds read low 0.991 | locus YPL256C, strain CLN2, active compounds read low 0.964
